A short description of the assay: fluorescence interference artefacts, compound only, dose response, artefact control for cardiac thin filament activator project, biochemical, no RTF in test wells (AID 504697).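 Also: emission near 535 nm under roughly 485 nm excitation as for IANBD.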 The note with it: compound-only fluorescence in RTF assay buffer with Ca2+ (no RTF in test wells), artifact counterscreen. For orientation: Counterscreens check selectivity or assay interference.

Structures are written as SMILES. Values without a mark were called inactive.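 The calls were made as follows: active = EC50 at or below 10 µM; inactive = EC50 above 10 µM.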 Bounds are passed on as bounds.

We go through 16 compounds from PubChem BioAssay AID504697 (The Scripps Research Institute Molecular Screening Center, 2011).

Broadly, the EC50 is the concentration giving half of the maximal effect.

In the case of `Cc1ccc(S(=O)(=O)NCCCCCC(=O)Nc2ccccc2C)cc1`, the EC50 was above 71.5 µM.

On to `N#C/C(=C\c1ccc(N2CCOCC2)o1)C(=O)NC1CCCCC1`, for which the EC50 is 16.5 µM. To `COc1cc(C(=O)Oc2ccccc2/C=N/NC(=O)c2ccc(Cl)cc2)cc(OC)c1OC` belongs above 71.5 µM; to `CNc1ccccc1C(C)(C)c1cc(C)[nH]n1`, above 71.5 µM. As for `Cc1sc(NC(=O)CSc2nnc(C(C)C)n2C)c(C#N)c1C`, the EC50 is above 71.5 µM. Regarding `COC(=O)C1=C(C)NC(=O)/C1=C\N(C)C`, the EC50 is above 71.5 µM. To `Fc1ccc(CNC(=S)NCc2ccc(F)cc2)cc1` belongs above 71.5 µM; to `Cc1ccc(NC(=O)CN(C)c2ccc(S(=O)(=O)N3CCCC3)cn2)cc1`, above 71.5 µM. On to `C=CCOc1ccc(Br)cc1CNCC`, for which the EC50 is above 71.6 µM. With `COc1cc(-c2c(-c3ccc4c(c3)OCO4)noc2C)ccc1F` the figure was above 71.4 µM; with `CCCN1CCc2c(sc(NC(=S)NC(=O)c3ccccc3)c2C#N)C1`, above 71.5 µM.

For `O=C(Nc1ccc2c(c1)OCCO2)c1cccc(Cl)c1Cl`, the EC50 is above 71.4 µM.

As to `c1ccc(Cn2c(-c3ccccc3)nc3nc4ccccc4nc32)cc1`, the EC50 is above 71.5 µM.

As to `COc1ccccc1NS(=O)(=O)c1cc(NC(=O)c2cc3ccccc3oc2=O)ccc1C`, the EC50 is above 71.5 µM.

Consider `CCOC(=O)/C(=C/C1=CC(=C/N(C)C)/C(=O)O1)C(C)=O`, for which the EC50 was 15.3 µM. With `O=C(C1=C(O)C(=O)N(CCN2CCOCC2)C1c1ccc([N+](=O)[O-])cc1)c1cccs1` (stereo unspecified) the figure was above 71.4 µM.
